This is an account of results in PubChem BioAssay (NCATS).

Results filed as inconclusive are left out. The source made the active and inactive calls. Calls come from the whole dose curve; as a rule, active = well fitted inhibition curve with a large enough effect; inconclusive = small, poorly fitted or top-dose-only effect; inactive = flat fitted curve, though single readings scatter.

Assay in all cases: qHTS profiling for inhibitors of Plasmodium falciparum proliferation (AID 504749); note: nearly all actives have a fitted effect of over 60% in size
What all share (details): P. falciparum in erythrocytes, SYBR Green DNA, 72 h; series mostly up to 28.7 µM

The test system of test [1] is ATS189. The method, boiled down:
(§1)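 P. falciparum-infected erythrocytes (0.3% parasitemia, 2.5% hematocrit final) were exposed to compounds for 72 h at 37 C in 5% CO2, then lysed with SYBR Green buffer overnight at room temperature; parasite DNA fluorescence was normalized to artemisinin and DMSO controls.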

In test [2] the test system is ATS95. The procedure, abridged: as §1
Test [3] concerns C2A. The procedure, abridged: as §1
For test [4], the system named is CP185. The procedure, abridged:
as §1

In test [5] the test system is CP191. The procedure, abridged: as §1
In test [6] the test system is CP192. The procedure, abridged: as §1
The test system of test [7] is CP194. The procedure, abridged:
as §1

Test [8] concerns CP201. The method, boiled down:
as §1

The subject of test [9] is CP203. The procedure, abridged: as §1
In test [10] the test system is CP211. The procedure, abridged: as §1
Potency is the fitted concentration of half-maximal effect.

Regarding `COC(C(=O)C(O)C(C)O)C1Cc2cc3cc(OC4CC(OC5CC(O)C(O)C(C)O5)C(O)C(C)O4)c(C)c(O)c3c(O)c2C(=O)C1OC1CC(OC2CC(OC3CC(C)(O)C(O)C(C)O3)C(O)C(C)O2)C(O)C(C)O1` (stereo not given), the Potency in test [1] was 0.282 µM (active); in test [2] it was 0.178 µM (active); in test [3], 0.251 µM (active); in test [4], 0.251 µM (active); in test [5] it was 0.224 µM (active); in test [6], 3.01 µM (active). Also, the Potency in test [7] is 3.01 µM (active); in [8], 2.69 µM (active); in test [9] it was 3.01 µM (active); in test [10], 2.69 µM (active).

For the molecule `O=C(O)c1cc(=O)c2c3nc4ccccc4oc-3cc(=O)c2[nH]1`, the Potency result in [1], in test [2], in test [3], in test [4], in [5] and in test [6] was “inactive” each time. Further, the Potency entry in test [7], in [8], in test [9] and in test [10] was “inactive” in each case.

For the molecule `CCOc1ccc2c(c1)C(C)=CC(C)(C)N2`, the Potency result in [1], in test [2], in test [3], in [4], in test [5] and in test [6] was “inactive” throughout. The Potency result in test [7], in test [8], in test [9] and in test [10] was “inactive” throughout.

As for `O=C(COc1ccc(Cl)cc1)OCCNC12CC3CC(CC(C3)C1)C2`, the Potency result in test [1], in test [2], in [3], in test [4], in [5] and in test [6] was “inactive” in each case. Also, the Potency entry in test [7], in test [8], in test [9] and in test [10] was “inactive” throughout.

Take `COC(=O)[C@H]1[C@H]2C[C@@H]3c4[nH]c5ccccc5c4CCN3C[C@H]2C[C@@H](OC(=O)c2cc(OC)c(OC)c(OC)c2)[C@@H]1OC`: the Potency was 0.708 µM (active) in test [1]; 0.398 µM (active) in test [2]; 0.282 µM (active) in test [3]; 0.398 µM (active) in test [4]; 0.398 µM (active) in test [5]; 0.338 µM (active) in test [6]. The Potency in test [7] is 0.536 µM (active); in [8], 0.849 µM (active); in test [9], 0.536 µM (active); in test [10], 0.601 µM (active).

For `CC1(C)C(C=C(Cl)Cl)C1C(=O)OCc1cccc(Oc2ccccc2)c1` (stereo not given), the Potency entry in test [1], in test [2], in [3], in test [4], in [5] and in test [6] was “inactive” each time. The Potency result in test [7], in test [8], in test [9] and in [10] was “inactive” each time.

In the case of `Oc1cc(O)c2c(c1)OC(c1ccc(O)c(O)c1)C(O)C2` (stereo not given), the Potency entry in test [1], in test [2], in test [3], in test [4], in test [5] and in [6] was “inactive” in each case. Besides, the Potency entry in test [7], in test [8], in test [9] and in test [10] was “inactive” in each case.

Regarding `CO[C@H]1C[C@@H]2CC[C@@H](C)[C@@](O)(O2)C(=O)C(=O)N2CCCC[C@H]2C(=O)O[C@H]([C@H](C)C[C@@H]2CC[C@@H](OCCO)[C@H](OC)C2)CC(=O)[C@H](C)/C=C(\C)[C@@H](O)[C@@H](OC)C(=O)[C@H](C)C[C@H](C)/C=C/C=C/C=C/1C`, the Potency in [1] is 1.26 µM (active); in test [2], 2 µM (active); in test [3], 3.16 µM (active); in test [4] it was 3.16 µM (active); in [5] it was 1.12 µM (active); in test [6], 4.78 µM (active). Besides, the Potency in test [7] was 1.69 µM (active); in [8], 6.01 µM (active); in test [9] it was 1.9 µM (active); in test [10] it was 4.26 µM (active).

As to `CCCC(=O)Nc1ncnc2c1ncn2C1OC2COP(=O)(O)OC2C1OC(=O)CCC` (stereo not given), the Potency result in test [1], in [2], in test [3], in test [4], in [5] and in [6] was “inactive” each time. In addition, the Potency entry in test [7], in test [8], in [9] and in test [10] was “inactive” each time.

With `COCC(=O)Nc1cc(Sc2ccccc2)ccc1N=C(NC(=O)OC)NC(=O)OC`, the Potency result in test [1], in test [2], in [3], in test [4], in [5] and in [6] was “inactive” throughout. Moreover, the Potency result in [7], in [8], in test [9] and in [10] was “inactive” in each case.

Take `O=C1C(=O)c2ncccc2-c2cccnc21`: the Potency in test [1] was 1.41 µM (active); in test [2], 1 µM (active); in [3], 3.16 µM (active); in [4] it was 2.51 µM (active); in [5], 3.16 µM (active); in test [6], 0.953 µM (active). Further, the Potency is 1.35 µM (active) in test [7], 1.69 µM (active) in test [8], 1.69 µM (active) in test [9] and 1.07 µM (active) in test [10].

For the molecule `Cc1cn([C@H]2C[C@H](O)[C@@H](CO)O2)c(=O)[nH]c1=O`, the Potency entry in test [1], in test [2], in test [3], in [4], in [5] and in test [6] was “inactive” throughout. Further, the Potency result in test [7], in test [8], in test [9] and in test [10] was “inactive” throughout.

`CCCCC/C=C\C/C=C\CCCCCCCC(=O)O`: the Potency result in [1], in [2], in [3], in [4], in test [5] and in [6] was “inactive” throughout. The Potency entry in [7], in [8], in test [9] and in test [10] was “inactive” each time.

Consider `CC(O)CO` (stereo not given), for which the Potency entry in test [1], in [2], in test [3], in [4], in [5] and in [6] was “inactive” in each case. The Potency entry in test [7], in test [8], in test [9] and in [10] was “inactive” throughout.

In the case of `O=S(=O)(O)O`, the Potency result in [1], in [2], in test [3], in test [4], in test [5] and in test [6] was “inactive” each time. The Potency entry in [7], in [8], in test [9] and in test [10] was “inactive” each time.

As for `CC(Cc1ccc(O)c(O)c1)C(C)Cc1ccc(O)c(O)c1` (stereo not given), the Potency entry in test [1], in [2], in [3], in test [4], in test [5] and in [6] was “inactive” each time. The Potency entry in test [7], in test [8], in [9] and in test [10] was “inactive” in each case.

`CC1(C)S[C@@H]2[C@H](NC(=O)[C@@H](NC(=O)N3CCNC3=O)c3ccccc3)C(=O)N2[C@H]1C(=O)O`: the Potency result in test [1], in test [2], in test [3], in [4], in [5] and in [6] was “inactive” each time. The Potency result in test [7], in test [8], in test [9] and in test [10] was “inactive” each time.

On to `CCNC(=O)[C@@H]1CCCN1C(=O)[C@H](CCCN=C(N)N)NC(=O)[C@H](CC(C)C)NC(=O)[C@@H](Cc1c[nH]c2ccccc12)NC(=O)[C@H](Cc1ccc(O)cc1)NC(=O)[C@H](CO)NC(=O)[C@H](Cc1c[nH]c2ccccc12)NC(=O)[C@H](Cc1cnc[nH]1)NC(=O)[C@@H]1CCC(=O)N1`, for which the Potency was 8.91 µM (active) in test [1]; 4.47 µM (active) in test [2]; 7.08 µM (active) in [3]; 11.2 µM (active) in [4]; 7.94 µM (active) in test [5]; 9.53 µM (active) in test [6]. In addition, the Potency in [7] was 7.57 µM (active); in test [8], 15.1 µM (active); in [9] it was 6.75 µM (active); in test [10], 6.75 µM (active).
